From PubChem BioAssay (NCI) come the findings set out here.

Experiment [1] can be described thus: NCI Yeast Anticancer Drug Screen. Data for the rad50 strain (AID 155).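 Further: 0% = growth of vehicle-only cultures of the same strain.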 Particulars: S. cerevisiae rad50 strain growth inhibition, hits give high values. Put shortly: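 Growth of the mutant yeast was measured after compound exposure and referenced to vehicle-treated cultures.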
The nature of experiment [2]: NCI Yeast Anticancer Drug Screen. Data for the mec2-1 strain (AID 157). Particulars: S. cerevisiae mec2-1 strain, hits give high values. A digest of the protocol: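 Strain: mec2-1 (DNA repair/cell cycle alteration). Compound exposure, then growth measured; inhibition expressed relative to vehicle.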
Experiment [3] is described as follows: NCI Yeast Anticancer Drug Screen. Data for the sgs1 mgt1 strain (AID 161).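 Further: 0% = growth of cultures given vehicle only.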 Particulars: S. cerevisiae sgs1 mgt1 strain, hits give high values. A digest of the protocol: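 Inhibition of yeast growth, normalised to vehicle-treated controls, is reported for a strain bearing genetic alterations in DNA damage repair.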
Experiment [4] in a line: NCI Yeast Anticancer Drug Screen. Data for the cln2 rad14 strain (AID 165).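 Further: 0% = growth equal to vehicle treated cultures.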 Particulars: S. cerevisiae cln2 rad14 strain, hits give high values. A digest of the protocol: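 Compounds are applied to the cln2 rad14 yeast strain, and growth is then compared with that of vehicle-treated cultures to give inhibition.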
Experiment [5] in a line: NCI Yeast Anticancer Drug Screen. Data for the bub3 strain (AID 167). Particulars: S. cerevisiae bub3 mutant strain, hits give high values. A digest of the protocol: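 Whole-cell yeast assay. The mutant strain was incubated with compounds, and growth inhibition was determined by comparison with vehicle-treated cells.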
Experiment [6] can be described thus: NCI Yeast Anticancer Drug Screen. Data for the mlh1 rad18 strain (AID 175). Particulars: S. cerevisiae mlh1 rad18 strain growth inhibition, hits give high values. A digest of the protocol:
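Read-out is yeast growth inhibition, calculated against vehicle-only controls. The compound was applied to a strain engineered with DNA damage repair alterations.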

Setting [7] is: at 5.0 µM (retest, dose inferred, filed as 0.5).
[8] abbreviates: at 50.0 µM (retest, dose inferred, filed as 5.0).

SMILES strings stand for the structures. Compounds without any hit were thinned out: in the full panel of roughly 79,000, 15% have a hit. A number with no mark means an inactive call. The source made the active and inactive calls. No stated cut-off is given here; in the data, active means growth inhibition above about 70%; inactive means the rest.

Take `COC(=O)[C@]1(C)CCCC2(C)C3=C(CCC21)CC1(CC3)SCCS1` (stereo not given in full): the growth inhibition in experiment [1] (setting [7]) was 12%; in experiment [1] (setting [8]) it was 92% (active); in experiment [1] (at 50.0 µM), 85.4% (active); in experiment [2] (setting [7]) it was 41%; in experiment [2] (setting [8]) it was 94% (active); in experiment [2] (at 50.0 µM) it was 91.3% (active). Further, the growth inhibition was 29% in experiment [3] (setting [7]); 93% (active) in experiment [3] (setting [8]); 87.6% (active) in experiment [3] (at 50.0 µM); 46% in experiment [4] (setting [7]); 96% (active) in experiment [4] (setting [8]); 86.4% (active) in experiment [4] (at 50.0 µM). For the same molecule, the growth inhibition is 56% in experiment [5] (setting [7]); 95% (active) in experiment [5] (setting [8]); 86.5% (active) in experiment [5] (at 50.0 µM); 18% in experiment [6] (setting [7]); 95% (active) in experiment [6] (setting [8]); 85.7% (active) in experiment [6] (at 50.0 µM).
Consider `Nc1nc(-c2ccccc2)c(N=Nc2c(Cl)cccc2Cl)s1`, for which the growth inhibition was -2% in experiment [1] (setting [7]); 94% (active) in experiment [1] (setting [8]); 96.5% (active) in experiment [1] (at 50.0 µM); 21% in experiment [2] (setting [7]); 95% (active) in experiment [2] (setting [8]); 90.3% (active) in experiment [2] (at 50.0 µM). Further, the growth inhibition in experiment [3] (setting [7]) was 9%; in experiment [3] (setting [8]), 94% (active); in experiment [3] (at 50.0 µM), 55.4%; in experiment [4] (setting [7]) it was 17%; in experiment [4] (setting [8]), 95% (active); in experiment [4] (at 50.0 µM), 87.7% (active). In addition, the growth inhibition was 13% in experiment [5] (setting [7]); 94% (active) in experiment [5] (setting [8]); 91% (active) in experiment [5] (at 50.0 µM); 17% in experiment [6] (setting [7]); 94% (active) in experiment [6] (setting [8]); 96.8% (active) in experiment [6] (at 50.0 µM).
Turning to `Cc1ccc(S(=O)(=O)CC2COC(CS(=O)(=O)c3ccc(C)cc3)CO2)cc1` (stereo not given), the growth inhibition in experiment [1] (setting [7]) was 2%; in experiment [1] (setting [8]) it was 3%; in experiment [1] (at 50.0 µM) it was -14.7%; in experiment [2] (setting [7]), 1%; in experiment [2] (setting [8]), 6%; in experiment [2] (at 50.0 µM), 33.7%. Besides, the growth inhibition was 10% in experiment [3] (setting [7]); -6% in experiment [3] (setting [8]); 3% in experiment [3] (at 50.0 µM); 8% in experiment [4] (setting [7]); 5% in experiment [4] (setting [8]); 33.1% in experiment [4] (at 50.0 µM). Further, the growth inhibition was 2% in experiment [5] (setting [7]); 11% in experiment [5] (setting [8]); 66.4% in experiment [5] (at 50.0 µM); -2% in experiment [6] (setting [7]); 1% in experiment [6] (setting [8]); 28.8% in experiment [6] (at 50.0 µM).
Take `[O-][n+]1c2ccccc2nc2cc(Cl)ccc21`: the growth inhibition in experiment [1] (setting [7]) is -114%; in experiment [1] (setting [8]) it was 11%; in experiment [1] (at 50.0 µM) it was 92.2% (active); in experiment [2] (setting [7]) it was -35%; in experiment [2] (setting [8]) it was -32%; in experiment [2] (at 50.0 µM), 21.6%. In addition, the growth inhibition in experiment [3] (setting [7]) is -53%; in experiment [3] (setting [8]), 6%; in experiment [3] (at 50.0 µM) it was 68.5%; in experiment [4] (setting [7]), -64%; in experiment [4] (setting [8]), -46%; in experiment [4] (at 50.0 µM), 25.6%. For the same molecule, the growth inhibition in experiment [5] (setting [7]) is -47%; in experiment [5] (setting [8]), -1%; in experiment [5] (at 50.0 µM) it was 48.1%; in experiment [6] (setting [7]) it was -105%; in experiment [6] (setting [8]), -17%; in experiment [6] (at 50.0 µM), 84.8% (active).
As for `N#CC1(C#N)C(C#N)(C#N)C12CCC2`, the growth inhibition was 4% in experiment [1] (setting [7]); 87% (active) in experiment [1] (setting [8]); 35.2% in experiment [1] (at 50.0 µM); 6% in experiment [2] (setting [7]); 88% (active) in experiment [2] (setting [8]); 49.8% in experiment [2] (at 50.0 µM). Further, the growth inhibition in experiment [3] (setting [7]) was 6%; in experiment [3] (setting [8]), 91% (active); in experiment [3] (at 50.0 µM), 50.6%; in experiment [4] (setting [7]) it was 0%; in experiment [4] (setting [8]) it was 65%; in experiment [4] (at 50.0 µM), -2.45%. Also, the growth inhibition in experiment [5] (setting [7]) is 7%; in experiment [5] (setting [8]), 96% (active); in experiment [5] (at 50.0 µM), 70% (active); in experiment [6] (setting [7]), 2%; in experiment [6] (setting [8]), 96% (active); in experiment [6] (at 50.0 µM), 83.8% (active).
Consider `O=[N+]([O-])c1ccc(/C(=C\c2ccccc2)Cn2ccnc2)cc1`, for which the growth inhibition in experiment [1] (setting [7]) was 88% (active); in experiment [1] (setting [8]), 94% (active); in experiment [1] (at 50.0 µM) it was 71.5% (active); in experiment [2] (setting [7]) it was 59%; in experiment [2] (setting [8]) it was 85% (active); in experiment [2] (at 50.0 µM) it was 77% (active). For the same molecule, the growth inhibition in experiment [3] (setting [7]) is 84% (active); in experiment [3] (setting [8]) it was 92% (active); in experiment [3] (at 50.0 µM), 71.3% (active); in experiment [4] (setting [7]), 89% (active); in experiment [4] (setting [8]), 91% (active); in experiment [4] (at 50.0 µM), 64.8%. In addition, the growth inhibition was 78% (active) in experiment [5] (setting [7]); 94% (active) in experiment [5] (setting [8]); 81.8% (active) in experiment [5] (at 50.0 µM); 80% (active) in experiment [6] (setting [7]); 92% (active) in experiment [6] (setting [8]); 75.5% (active) in experiment [6] (at 50.0 µM).
On to `C/C(=N\NC(=S)Nc1ccc(C(=O)O)cc1C)c1ccc2ccccc2n1`, for which the growth inhibition in experiment [1] (setting [7]) was 1%; in experiment [1] (setting [8]), 55%; in experiment [1] (at 50.0 µM) it was 86.2% (active); in experiment [2] (setting [7]), 20%; in experiment [2] (setting [8]), 62%; in experiment [2] (at 50.0 µM), 97.8% (active). Further, the growth inhibition is -3% in experiment [3] (setting [7]); 42% in experiment [3] (setting [8]); 81.6% (active) in experiment [3] (at 50.0 µM); 11% in experiment [4] (setting [7]); 30% in experiment [4] (setting [8]); 33% in experiment [4] (at 50.0 µM). The growth inhibition is 0% in experiment [5] (setting [7]); 45% in experiment [5] (setting [8]); 34% in experiment [5] (at 50.0 µM); -1% in experiment [6] (setting [7]); 49% in experiment [6] (setting [8]); 91.7% (active) in experiment [6] (at 50.0 µM).
On to `O=C1CCC(O)N1CN1C(=O)CCC1O` (stereo not given), for which the growth inhibition in experiment [1] (setting [7]) was -4%; in experiment [1] (setting [8]), 1%; in experiment [1] (at 50.0 µM), 36.1%; in experiment [2] (setting [7]), -4%; in experiment [2] (setting [8]) it was -17%; in experiment [2] (at 50.0 µM) it was 18.4%. In addition, the growth inhibition was 9% in experiment [3] (setting [7]); -3% in experiment [3] (setting [8]); 22.9% in experiment [3] (at 50.0 µM); -17% in experiment [4] (setting [7]); 10% in experiment [4] (setting [8]); 20.8% in experiment [4] (at 50.0 µM). Moreover, the growth inhibition is 18% in experiment [5] (setting [7]); -4% in experiment [5] (setting [8]); 22.1% in experiment [5] (at 50.0 µM); -6% in experiment [6] (setting [7]); -10% in experiment [6] (setting [8]); 46.5% in experiment [6] (at 50.0 µM).
With `CCCCCCCC(CC(=O)O)OC(=O)CC(CCCCCCC)OC1OC(C)C(O)C(O)C1OC1OC(C)C(O)C(O)C1O` (stereo not given), the growth inhibition in experiment [1] (setting [7]) was -62%; in experiment [1] (setting [8]), 68%; in experiment [1] (at 50.0 µM), 87.2% (active); in experiment [2] (setting [7]), -26%; in experiment [2] (setting [8]), -5%; in experiment [2] (at 50.0 µM), 91.8% (active). The growth inhibition is -43% in experiment [3] (setting [7]); 55% in experiment [3] (setting [8]); 92.3% (active) in experiment [3] (at 50.0 µM); -42% in experiment [4] (setting [7]); 37% in experiment [4] (setting [8]); 82.3% (active) in experiment [4] (at 50.0 µM). In addition, the growth inhibition is -47% in experiment [5] (setting [7]); 96% (active) in experiment [5] (setting [8]); 89.5% (active) in experiment [5] (at 50.0 µM); -68% in experiment [6] (setting [7]); 96% (active) in experiment [6] (setting [8]); 84.2% (active) in experiment [6] (at 50.0 µM).
With `COc1cccc2c1C1c3ccccc3Sc3cccc(c31)O2` (stereo not given), the growth inhibition in experiment [1] (setting [7]) is 6%; in experiment [1] (setting [8]) it was 3%; in experiment [1] (at 50.0 µM) it was 5.2%; in experiment [2] (setting [7]) it was 6%; in experiment [2] (setting [8]), 3%; in experiment [2] (at 50.0 µM) it was 18.3%. The growth inhibition is 4% in experiment [3] (setting [7]); 3% in experiment [3] (setting [8]); 19.6% in experiment [3] (at 50.0 µM); 1% in experiment [4] (setting [7]); -21% in experiment [4] (setting [8]); 40.2% in experiment [4] (at 50.0 µM). The growth inhibition in experiment [5] (setting [7]) was -1%; in experiment [5] (setting [8]) it was -2%; in experiment [5] (at 50.0 µM), 43.9%; in experiment [6] (setting [7]), 4%; in experiment [6] (setting [8]), 1%; in experiment [6] (at 50.0 µM), 21.1%.
